Measurements as given in PubChem BioAssay.
Values without a mark were called inactive. Active and inactive are the calls of the source. Cut-off read from the data, not from the text of the source, unless noted: active = inhibition above about 36%; inactive = the rest.

Key:
[1] = system: transactivating tegument protein VP16 (Human herpesvirus 1); assay: compounds suppressing VP16-driven luciferase signal – cell-based, luminescence, single concentration, counter-screen for SRC2 inhibitor project (AID 652007); conditions: cell-based VP16 transactivation luciferase reporter, at 8.9 µM, stronger effect = higher value
[2] = target: Nuclear receptor coactivator 2 (Homo sapiens) (UniProt Q15596); assay: inhibition of GAL4-SRC2 driven luciferase expression – cell-based, luminescence, HEK293, triplicate, confirmation (AID 652008;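 active = mean inhibition above 46.5%, the solvent-only control mean plus 3 SD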;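 note: 0% = DMSO-treated cells and 100% = Gossypol at 36 µM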); conditions: HEK293 GAL4-SRC2 luciferase reporter, at 8.9 µM, stronger effect = higher value
Sequence of Nuclear receptor coactivator 2 (Homo sapiens) (Q15596 whole entry, looked up, the tested form may be a part): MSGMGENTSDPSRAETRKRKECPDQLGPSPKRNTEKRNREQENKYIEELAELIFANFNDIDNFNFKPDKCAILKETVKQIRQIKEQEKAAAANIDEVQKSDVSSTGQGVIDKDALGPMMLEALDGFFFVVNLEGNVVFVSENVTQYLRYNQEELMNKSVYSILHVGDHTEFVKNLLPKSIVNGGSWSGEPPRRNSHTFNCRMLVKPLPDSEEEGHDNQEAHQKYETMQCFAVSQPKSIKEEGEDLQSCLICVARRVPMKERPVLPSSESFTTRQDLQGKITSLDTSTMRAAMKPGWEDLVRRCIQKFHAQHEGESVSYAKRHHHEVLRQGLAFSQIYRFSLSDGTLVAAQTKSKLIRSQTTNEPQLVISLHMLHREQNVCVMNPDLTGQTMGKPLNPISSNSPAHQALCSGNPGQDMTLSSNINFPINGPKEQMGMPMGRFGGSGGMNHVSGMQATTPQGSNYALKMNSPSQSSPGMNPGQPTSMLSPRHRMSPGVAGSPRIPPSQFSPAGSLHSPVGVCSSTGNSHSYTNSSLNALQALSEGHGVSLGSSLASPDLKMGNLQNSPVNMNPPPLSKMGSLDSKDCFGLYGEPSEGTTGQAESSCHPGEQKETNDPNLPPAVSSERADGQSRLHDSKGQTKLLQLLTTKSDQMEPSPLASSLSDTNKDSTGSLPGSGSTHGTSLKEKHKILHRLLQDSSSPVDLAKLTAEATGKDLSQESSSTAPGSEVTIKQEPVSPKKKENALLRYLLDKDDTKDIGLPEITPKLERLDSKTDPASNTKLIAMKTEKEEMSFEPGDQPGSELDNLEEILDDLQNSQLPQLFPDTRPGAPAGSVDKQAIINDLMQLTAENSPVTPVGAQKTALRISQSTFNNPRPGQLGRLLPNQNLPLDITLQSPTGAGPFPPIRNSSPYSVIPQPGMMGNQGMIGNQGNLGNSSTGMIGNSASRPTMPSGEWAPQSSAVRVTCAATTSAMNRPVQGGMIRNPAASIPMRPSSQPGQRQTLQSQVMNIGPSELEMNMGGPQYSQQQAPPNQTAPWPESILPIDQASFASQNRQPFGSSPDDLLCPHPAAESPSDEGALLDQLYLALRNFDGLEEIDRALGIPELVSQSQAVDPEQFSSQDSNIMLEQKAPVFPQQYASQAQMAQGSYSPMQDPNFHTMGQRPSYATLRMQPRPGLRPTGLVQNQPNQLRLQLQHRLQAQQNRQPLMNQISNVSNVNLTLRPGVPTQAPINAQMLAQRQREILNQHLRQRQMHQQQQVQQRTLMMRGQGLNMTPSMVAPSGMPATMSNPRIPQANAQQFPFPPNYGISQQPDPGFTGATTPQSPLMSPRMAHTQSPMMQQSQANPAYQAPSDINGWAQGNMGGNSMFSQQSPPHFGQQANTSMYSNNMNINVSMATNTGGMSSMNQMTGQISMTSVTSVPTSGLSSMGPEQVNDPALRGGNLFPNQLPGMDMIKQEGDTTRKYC

COC(=O)c1nn(-c2ccc3c(c2)CCN3C(C)=O)cc1O
inhibition [1]: -21.8% | inhibition [2]: 43.5%

O=C(O)c1cccc(CSc2nnc(COc3ccccc3)o2)c1
inhibition [1]: 15.7% | inhibition [2]: 34.5%

Cc1cc(C)n(CCC(=O)N/N=C/c2c(O)ccc3ccccc23)n1
inhibition [1]: 5.98% | inhibition [2]: 17.2%

Cc1c([N+](=O)[O-])cnc(Sc2ccccc2)c1[N+](=O)[O-]
inhibition [1]: 3.41% | inhibition [2]: 16.7%

CCn1nc(NS(=O)(=O)c2ccc([N+](=O)[O-])cc2)c2cc3ccc(C)cc3nc21
inhibition [1]: 10.1% | inhibition [2]: -26.1%

NCCN1C(=O)S/C(=C\c2ccc3c(c2)OCO3)C1=O
inhibition [1]: 44% (active) | inhibition [2]: 56.6% (active)

O=c1[nH]sc2ccccc12
inhibition [1]: 7.96% | inhibition [2]: 8.22%

CCCC(CCC)C(=O)Nc1ccc2c(c1)N(C(=O)CN1CCN(C)CC1)c1ccccc1CC2
inhibition [1]: -0.11% | inhibition [2]: -4.28%

Nc1ccc(C(=O)N2CCN(S(=O)(=O)c3ccc4c(c3)OCCO4)CC2)cc1[N+](=O)[O-]
inhibition [1]: 2.71% | inhibition [2]: 40.5%

Cc1ccc(-c2nnc(SCCC(=O)N3CCOCC3)o2)cc1
inhibition [1]: -40.9% | inhibition [2]: -16.8%

CCOC(=O)c1c(NC(=O)C2=COCCO2)sc2c1CCN(C(=O)OC)C2
inhibition [1]: 3.45% | inhibition [2]: 8.72%

COc1ccc(-c2nnn(CC(=O)N(Cc3cccs3)C(C)C(=O)NCCC(C)C)n2)cc1OC (centres undefined)
inhibition [1]: -10.9% | inhibition [2]: 9.41%

CCCCc1ccc(S(=O)(=O)N/N=C(/C)c2ccncc2)cc1
inhibition [1]: 30.5% | inhibition [2]: 68.7% (active)

CCOc1ccc(-c2cc(CCCC(=O)NCCc3ccccc3)no2)cc1
inhibition [1]: 6.55% | inhibition [2]: 44.9%

CC1CCc2nc(NC(=O)c3ccco3)sc2C1 (centres undefined)
inhibition [1]: -23.2% | inhibition [2]: 11.1%

Cc1ccccc1CS(=O)(=O)c1ccc(C(=O)N2CCOCC2)cc1[N+](=O)[O-]
inhibition [1]: 14.6% | inhibition [2]: 24.6%

COc1ccc2ccc(O)c(CN3CCN(S(=O)(=O)c4cccc(C(F)(F)F)c4)CC3)c2c1
inhibition [1]: 6.66% | inhibition [2]: -14%

CCc1ccc(C(=O)N2CCN(c3ccc(NC(=O)c4cccnc4)cc3)CC2)cc1
inhibition [1]: -14.2% | inhibition [2]: -9.49%

O=C(COc1ccc2c(c1)CCC2)Nc1ccccn1
inhibition [1]: 2.76% | inhibition [2]: 41%

O=C(c1cccc2c1-c1ccccc1/C2=N/O)N1CCCCC1
inhibition [1]: 0.22% | inhibition [2]: 30%

COc1ccccc1/C=C1\SC(=S)N(CCC(=O)NCCCn2ccnc2)C1=O
inhibition [1]: -0.06% | inhibition [2]: 1.79%

CC(C)(C)c1nn(-c2ccccc2)c2[nH]c(=O)c(CNc3ccc4c(c3)OCCO4)cc12
inhibition [1]: -7.89% | inhibition [2]: 3.22%

Cc1cc(F)ccc1NC(=O)CCc1c(C)nn(-c2ccc(N3CCCCC3)nn2)c1C
inhibition [1]: -53% | inhibition [2]: 3.56%

O=C(CCCN1C(=O)/C(=C/c2cccs2)SC1=S)Nc1ccccn1
inhibition [1]: 12.4% | inhibition [2]: 10.9%

COc1ccc(/C=C2\SC(=S)N(CCCC(=O)N3CCN(C)CC3)C2=O)cc1
inhibition [1]: -11.9% | inhibition [2]: 2.68%

CC(C)OC(=O)c1ccc(NCc2cc(O)ccc2O)cc1
inhibition [1]: 51.7% (active) | inhibition [2]: 54.8% (active)

C[C@@H]1C[C@H]2O[C@@H]2/C=C\C=C\C(=O)Cc2cc(O)cc(O)c2C(=O)O1
inhibition [1]: 34.7% | inhibition [2]: 15.2%

O=C(NC(=O)c1ccccc1)Nc1ccccn1
inhibition [1]: 4.41% | inhibition [2]: 54.8% (active)

Cc1ccc(N(C(=O)c2ccc3c(c2)OCO3)C2C=CS(=O)(=O)C2)cc1C (centres undefined)
inhibition [1]: 0.8% | inhibition [2]: -17.6%

O=S(=O)(C/C(=C/CO)S(=O)(=O)c1ccccc1)c1ccccc1
inhibition [1]: 79.3% (active) | inhibition [2]: 67% (active)

COCCN(C(=O)CCC(=O)Nc1nccs1)C(C(=O)NC(C)(C)C)c1ccc(C)cc1 (centres undefined)
inhibition [1]: 11.2% | inhibition [2]: 5.44%

CCOC(=O)C1=CCN(S(=O)(=O)c2ccc(C)cc2)C1c1ccccc1F (centres undefined)
inhibition [1]: -19.3% | inhibition [2]: -7.88%

COc1ccc(CCNc2oc(Cc3cccc4ccccc34)nc2C#N)cc1OC
inhibition [1]: -7.8% | inhibition [2]: 7.3%

Cc1nc(SCCC(=O)O)c2cc(-c3ccccc3)sc2n1
inhibition [1]: 48.6% (active) | inhibition [2]: 80.1% (active)

O=C(NC1CC1)c1ccc2c(c1)N(Cc1ccc(Cl)cc1)CCS2
inhibition [1]: 4.34% | inhibition [2]: 18.6%

Cc1ccccc1C(=O)N1CCN(c2ccc(NC(=O)c3ccccc3[N+](=O)[O-])cc2)CC1
inhibition [1]: -22% | inhibition [2]: 12.1%

O=C(O)COc1ccc(-c2nccc(-c3ccccn3)n2)cc1
inhibition [1]: 20.4% | inhibition [2]: 79.1% (active)

CC(C)(C)c1ccc(-c2noc(CCC(=O)NCc3ccco3)n2)cc1
inhibition [1]: 40.9% (active) | inhibition [2]: 59.5% (active)

C=CCn1nc(C(=O)N2CCOCC2)cc1-c1sc(NC(=O)c2ccccc2)nc1C
inhibition [1]: -15.6% | inhibition [2]: 24.6%

CCOC(=O)CN(C)C(=O)CCc1nnc(-c2ccc(-c3ccccc3)cc2)o1
inhibition [1]: -17.7% | inhibition [2]: 19.8%

CCC/C(C#Cc1cc(OC)cc(OC)c1)=C1/c2ccccc2C(=O)N1c1ccccc1
inhibition [1]: 3.37% | inhibition [2]: -4.64%

CCOC(=O)C1CCCCN1C(=O)CCc1c(C)nc2cc(-c3ccccc3)nn2c1C (centres undefined)
inhibition [1]: -0.8% | inhibition [2]: 70.2% (active)

CCC(=O)Nc1ccc(NCc2ccc(-c3ccccc3)cc2)cc1
inhibition [1]: 20.7% | inhibition [2]: 17.8%

CCOc1ccc(-c2cc(CCCC(=O)N3CCN(c4ccc(OC)cc4)CC3)no2)cc1
inhibition [1]: 4.64% | inhibition [2]: 18.6%

Nc1ccc(OC(=O)Nc2ccc(O)cc2)cc1
inhibition [1]: 31.8% | inhibition [2]: 73.7% (active)

CC(OC(=O)CN1C(=O)NC2(CCCC2)C1=O)c1ccc(F)cc1 (centres undefined)
inhibition [1]: -16.9% | inhibition [2]: -26.5%

COc1cc(SC)ccc1C(=O)Nc1ncc(C)s1
inhibition [1]: 10.3% | inhibition [2]: 24%

O=C(CN1C(=O)NC2(CCCCCC2)C1=O)Nc1ccc(Br)cc1Br
inhibition [1]: -12.2% | inhibition [2]: 2.3%

COc1ccc(/C=C2\SC(=S)N(CCC(=O)N3CCCCC3CCO)C2=O)cc1 (centres undefined)
inhibition [1]: 1.26% | inhibition [2]: 26.7%

CC1CCc2nc(N)c(C#N)c(-c3cccn3C)c2C1 (centres undefined)
inhibition [1]: 15.5% | inhibition [2]: 15.7%

O=C(CN1C(=O)c2ccccc2S1(=O)=O)c1ccccc1Cl
inhibition [1]: 37.8% (active) | inhibition [2]: 68.9% (active)

CCCCC(NC(=O)CCc1c(C)c2cc3c4c(oc3c(C)c2oc1=O)CCCC4)C(=O)O (centres undefined)
inhibition [1]: 31.6% | inhibition [2]: 29.4%

COc1ccccc1CNS(=O)(=O)c1ccc(-c2cc(C)no2)cc1
inhibition [1]: -13% | inhibition [2]: -7.27%

CC(C)=C1C2CCC1C1C(=O)N(c3nccs3)C(=O)C21 (centres undefined)
inhibition [1]: 12.1% | inhibition [2]: 6.16%

CC(=O)N1CCCc2cc(S(=O)(=O)N3CCCC(C(=O)NCc4ccccc4Cl)C3)ccc21 (centres undefined)
inhibition [1]: 24.9% | inhibition [2]: 21.1%

Cc1ccc(NC(=O)C2(C)CCN2C(=O)CC(c2ccccc2)c2ccccc2)cc1 (centres undefined)
inhibition [1]: -6.43% | inhibition [2]: -7.67%

Nc1cccc(-c2cc3ccccc3oc2=O)c1
inhibition [1]: 22.1% | inhibition [2]: 56.9% (active)

O=C(Cc1coc2cc3c(cc12)CCC3)OCC(=O)N1CCCC1=O
inhibition [1]: 16.3% | inhibition [2]: 38.7%

COc1ccc(S(=O)(=O)N2CCCCCC2)cc1C(=O)NCc1ccco1
inhibition [1]: -3.91% | inhibition [2]: 1.95%

CN1CCN(/N=C/c2ccc(N(c3ccccc3)c3ccccc3)cc2)CC1
inhibition [1]: 2.36% | inhibition [2]: 27.4%

O=C(O)/C=C/C(=O)N(CC1CCCO1)C1CC(=O)N(c2c(Cl)cccc2Cl)C1=O (centres undefined)
inhibition [1]: -22.7% | inhibition [2]: -29.3%

CCS(=O)(=O)c1ncc(Cl)c(C(=O)Nc2ccc(S(=O)(=O)N3CCC(C)CC3)cc2)n1
inhibition [1]: 89.9% (active) | inhibition [2]: 86.7% (active)

CC(C)C[C@@H]1Cc2[nH][nH]c(=O)c2[C@H](C(C)C)O1
inhibition [1]: -6.29% | inhibition [2]: -23.6%

CCOC(=O)C1CCN(C(=O)CCc2c(C)nc3cc(-c4ccccc4)nn3c2C)CC1
inhibition [1]: -24.4% | inhibition [2]: 48.5% (active)

O=S(=O)(c1ccc2c(c1)OCCO2)N1CCN(c2ncnc3sccc23)CC1
inhibition [1]: 6.15% | inhibition [2]: 36.6%

COc1ccc(C(=O)NC2CC3CCCC(C2)N3CC(C)C)cc1 (centres undefined)
inhibition [1]: 2.31% | inhibition [2]: -12.2%

N#CCCN(C(=O)CCl)c1cccc(Cl)c1
inhibition [1]: 28.7% | inhibition [2]: 62.8% (active)

COC(=O)[C@H]1[C@@H](O)[C@@]2(O)c3c(OC)cc(OC)cc3O[C@@]2(c2ccc(OC)cc2)[C@@H]1c1ccc(F)cc1
inhibition [1]: 32.4% | inhibition [2]: 51.4% (active)

CC(C)(C)c1ccc(NC(=O)COc2ccc(-n3ccnc3)cc2)cc1
inhibition [1]: 10.3% | inhibition [2]: 61.8% (active)

COC(=O)Cc1ccc(NC(=O)c2ccccc2Cl)cc1
inhibition [1]: -35.8% | inhibition [2]: 8.14%

COc1cc(OC)c2c(-c3cccc(-c4ccc(N(C)C)cc4)c3)cc(=O)oc2c1
inhibition [1]: -17.4% | inhibition [2]: 27.6%

O=C(NCCCN1CCOCC1)c1cc(-c2ccc(Br)cc2)on1
inhibition [1]: -7.7% | inhibition [2]: 13.1%
